Some test systems named below: SNB-75 CNS; SNB-19 CNS; U251 CNS; PC-3 prostate; SK-MEL-5 melanoma; UACC-62 melanoma; LOX IMVI melanoma; SK-MEL-28 melanoma; SK-MEL-2 melanoma.
Common to all, as to experiment: NCI-60 one-dose screen, 48 h (100 = growth as untreated, 0 = no growth, -100 = all killed)
Holding throughout (settings): 10 µM unless noted

The panel holds about 83,000 compounds, 20% with a hit somewhere; the sample as a whole holds those more often.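 Method: cells in 96-well plates; compound added at one concentration; 48 h incubation; percent growth measured; values under 10 scored active.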 Unmarked numbers belong to inactive results. Calls of active or inactive are those of the source.

`CC(c1ccccn1)C(C)(O)C(C)c1ccccn1` (centres undefined): the growth in the test on SNB-75 CNS was 99.7%; in the test on SNB-19 CNS, 98.9%; with U251 CNS it was 98.7%; in the test on PC-3 prostate, 98.9%; with SK-MEL-5 melanoma, 105%; in the test on UACC-62 melanoma it was 95.6%. Moreover, the growth in the test on LOX IMVI melanoma was 95.6%; in the test on SK-MEL-28 melanoma it was 111%; in the test on SK-MEL-2 melanoma, 105%.
Regarding `COc1ccc(-c2cc(Cc3cccs3)c(=O)n(Cn3ccc4ccccc43)n2)cc1`, the growth with SNB-75 CNS was 92.6%; with SNB-19 CNS, 102%; with U251 CNS, 104%; with SK-MEL-5 melanoma it was 104%; in the test on UACC-62 melanoma it was 87.7%; with LOX IMVI melanoma, 96.5%. Also, in the test with SK-MEL-28 melanoma, the growth was 114%.
For `O=C1c2ccccc2-c2c1nc1ccccc1[n+]2[O-]`, the growth is 103% in the test with SNB-75 CNS; 103% in the test with SNB-19 CNS; 103% in the test with U251 CNS; 99.4% with PC-3 prostate; 105% in the test with UACC-62 melanoma; 101% in the test with LOX IMVI melanoma. In addition, the growth was 113% in the test on SK-MEL-28 melanoma and 107% in the test on SK-MEL-2 melanoma.
Take `O=C1NCN(c2ccccc2)C12CCN(CCCC(c1ccc(F)cc1)c1ccc(F)cc1)CC2`: the growth in the test on SNB-75 CNS was 72%; in the test with SNB-19 CNS, 78.2%; in the test on U251 CNS it was 55.2%; with PC-3 prostate, 96.3%; with SK-MEL-5 melanoma it was 41.4%; in the test with UACC-62 melanoma it was 78.2%. Besides, the growth in the test on LOX IMVI melanoma is 61.9%; with SK-MEL-28 melanoma it was 56.8%; in the test with SK-MEL-2 melanoma, 81%.
With `CCCCCCC(C)(O)c1ccccc1` (centres undefined), the growth with SNB-75 CNS is 90.6%; with SNB-19 CNS, 104%; in the test with U251 CNS it was 109%; in the test on SK-MEL-5 melanoma it was 109%; in the test on UACC-62 melanoma, 96.5%; in the test on LOX IMVI melanoma, 92%. Also, the growth with SK-MEL-28 melanoma was 115%.
`CCOc1cc(-c2ccc[nH]2)[nH]c1/C=C1\N=C(C)C(C(=O)OC)=C1C`: the growth was -65% (active) in the test on SNB-75 CNS; 11.9% in the test on SNB-19 CNS; -62.4% (active) with U251 CNS; -93% (active) with SK-MEL-5 melanoma; -74.7% (active) with UACC-62 melanoma; -56.5% (active) in the test with LOX IMVI melanoma. Also, in the test with SK-MEL-28 melanoma, the growth is -83.5% (active).
For the molecule `CC1=CSC2=NCCN12`, the growth with SNB-75 CNS is 98.4%; in the test on SNB-19 CNS it was 101%; in the test on U251 CNS, 109%; in the test on SK-MEL-5 melanoma, 106%; in the test with UACC-62 melanoma, 100%; with LOX IMVI melanoma it was 94.4%. In addition, the growth in the test on SK-MEL-28 melanoma is 118%.
For `O=C(CCc1nnc(Cn2cncn2)o1)c1nc2ccccc2[nH]1`, the growth was 99.1% with SNB-75 CNS; 111% in the test with SNB-19 CNS; 103% with U251 CNS; 105% in the test on SK-MEL-5 melanoma; 97.9% with UACC-62 melanoma; 94.4% with LOX IMVI melanoma. In the test with SK-MEL-28 melanoma, the growth is 105%.
For the molecule `Oc1ccccc1C=Nc1ccccc1N=Cc1ccccc1O.[Cu+2]`, the growth is 47.9% in the test with SNB-75 CNS; 91.7% with SNB-19 CNS; 61.8% in the test with U251 CNS; 24.1% in the test on SK-MEL-5 melanoma; 43.9% with UACC-62 melanoma; 47.6% in the test on LOX IMVI melanoma. Also, the growth with SK-MEL-28 melanoma is 85.1%.
Consider `O=C(Nc1ccncc1)C(=O)c1cn(S(=O)(=O)c2cccc(F)c2)c2ccccc12`, for which the growth in the test on SNB-75 CNS is 29.6%; in the test on SNB-19 CNS, 76.5%; in the test with U251 CNS, 22.2%; in the test with PC-3 prostate, 47%; in the test on SK-MEL-5 melanoma, 28.7%; with LOX IMVI melanoma, 45.2%. Moreover, the growth in the test with SK-MEL-28 melanoma is 55.5%; with SK-MEL-2 melanoma, -7.51% (active).
As for `COC(=O)CCC1=C(C)/C(=C/c2[nH]c(-c3ccc[nH]3)cc2OC)N=C1C`, the growth with SNB-75 CNS is -32% (active); with SNB-19 CNS, 44.7%; with U251 CNS it was -1.49% (active); with SK-MEL-5 melanoma, -92% (active); in the test with UACC-62 melanoma it was -49.6% (active); in the test on LOX IMVI melanoma, -64.3% (active). In the test with SK-MEL-28 melanoma, the growth was -0.539% (active).
Regarding `CCN1C(=O)c2ccc3c4c(ccc(c24)C1=O)C(=O)N(CCCNCc1ccccc1OC)C3=O`, the growth was -71.5% (active) in the test on SNB-75 CNS; -64.1% (active) with SNB-19 CNS; -86.3% (active) in the test on U251 CNS; 0.702% (active) in the test with PC-3 prostate; 3.31% (active) with SK-MEL-28 melanoma.
Take `COc1ccc(-c2c(-c3cc(OC)c(OC)c(OC)c3)noc2N)cc1`: the growth in the test with SNB-75 CNS was 52.7%; with SNB-19 CNS it was 38.7%; with U251 CNS, 22.2%; in the test on PC-3 prostate it was 21.8%; with SK-MEL-5 melanoma it was -60.7% (active); with UACC-62 melanoma, 43.9%. The growth was 17.6% in the test on LOX IMVI melanoma, 58.6% in the test with SK-MEL-28 melanoma and 72.6% in the test with SK-MEL-2 melanoma.
In the case of `COc1cccc2c1O/C(=C\c1c([N+](=O)[O-])ncn1C)C2=O`, the growth in the test on SNB-75 CNS was 101%; with SNB-19 CNS, 106%; in the test on U251 CNS, 97.4%; in the test on PC-3 prostate it was -29.8% (active); in the test on SK-MEL-5 melanoma, 102%; with UACC-62 melanoma it was 109%. For the same molecule, the growth with LOX IMVI melanoma is 85.2%; in the test on SK-MEL-28 melanoma, 106%; in the test on SK-MEL-2 melanoma it was 97.6%.
As to `COc1cc(/C=C2\COc3ccc(O)c(O)c3C2=O)cc(OC)c1`, the growth with SNB-75 CNS was 26.5%; in the test with SNB-19 CNS, 11.2%; in the test with U251 CNS, -19.3% (active); in the test on PC-3 prostate it was -3.29% (active); in the test on UACC-62 melanoma, -86.3% (active); with LOX IMVI melanoma, -66.2% (active). The growth in the test on SK-MEL-28 melanoma is 14.1%; with SK-MEL-2 melanoma, 86.5%.

For the origin of these results see PubChem BioAssay (NCI).
